# The whole screen tested about 68,000 compounds, of which about 2,700 (4%) showed an effect of 50% or more. For the sample, strong results were picked, then their nearest neighbours and some compounds at random.
# Test system: Plasmodium berghei
# Experiment: Screen against P. berghei liver stage (PbLuc), transformed with Luciferase, at 2uM
# Format: functional, HepG2
# Details: tested at 2 uM
row,Compound,INHIBITION [%]
1,CNC(=O)c1nc(COc2c(C)occc2=O)no1,20.19
2,Cc1cc(C(C)(O)CNC(=O)C2(C)CCCC2)c(C)o1 (stereo not given),65.92
3,CC(C)NC(=O)[C@H]1C[C@H]2OCC[C@H]2N(Cc2ccc3ccccc3n2)C1,55.8
4,O=C(c1ccco1)N1CCOC2(COCCN(c3ncccn3)C2)C1 (stereo not given),36.06
5,Cc1cc(C)c2c(N(C)CC3CCOC3)ncnc2n1 (stereo not given),27.73
6,COc1cc(N2CCC3(CCN(Cc4nccs4)CC3)C2)ncn1,7.71
7,Cn1nccc1C(=O)N1CCC(c2ncc(Cl)cc2S(C)(=O)=O)CC1,76.78
8,CCOC(=O)c1ccc(NC(=O)c2c(O)nc3c(c2O)CCCC3)cc1,-23.02
9,Cc1cc(Br)c(O)c(-c2nc(N3CCCCC3)sc2C)c1,14.95
10,CN(Cc1cnn(C)c1)C(=O)NCc1cc(Br)cs1,31.78
11,CCc1cc(CN2CCCCC2c2ccc(F)cc2)on1 (stereo not given),-19.3
12,CN1C(=O)CCCC12CCCN(Cc1nccs1)C2 (stereo not given),20.2
13,CCc1ccc(C(=O)N2CCCN(Cc3csc(CC)n3)CC2)o1,50.61
14,CNCC1CCC(c2cc(CN(C)C(=O)c3cnccn3)n(C)n2)CC1 (stereo not given),24.98
15,Cc1cc(C(=O)N2CCN(c3nc4c(C(C)C)cccc4s3)CC2)no1,23.65
16,Cc1ccc(C2CCCCCN2CCCS(C)(=O)=O)o1 (stereo not given),38.67
17,c1cc2nccc(CC3CCCN(Cc4c[nH]cn4)CC3)c2cn1 (stereo not given),-0.83
18,c1cnc(N2CCCC(NCc3ccc(-n4ccnc4)cc3)C2)nc1 (stereo not given),1.91
19,Cc1noc(CNC2CCCN(Cc3noc(C4CC4)n3)C2)n1 (stereo not given),10.53
20,N#Cc1ccccc1CN1C[C@H]2CC[C@@H](C1)N(CC1CCC1)C2=O,-39.43
21,COc1ccc(C[C@H]2CN(C(=O)CS(C)(=O)=O)CC[C@H]2OC)cc1,39.18
22,COCCOCC(=O)N1C[C@@H]2CC[C@H]1CN(C1Cc3ccccc3C1)C2,61.82
23,CN(Cc1nc2ccccc2[nH]1)C(=O)CN(C)c1ccccc1,-20.08
24,Cc1cccc(N(CCC(N)=O)CC(=O)NC2CCCC2)c1,-22.8

row,Compound,INHIBITION [%]
1,CN(C)C(=O)COCC1CN(Cc2ccco2)Cc2ncn(C)c21 (stereo not given),-45.9
2,O=C(NCc1cc[nH]n1)NCC(O)c1ccc(F)c(F)c1 (stereo not given),-87.87
3,CN(C)CC(=O)N1CCC2(CC1)CN(c1ncccn1)CCO2,25.4
4,CC(C)c1noc(C(C)N2CCN(Cc3ccsc3)CC2)n1 (stereo not given),60.31
5,CC(C)CC(=O)NS(=O)(=O)c1ccc2c(c1)OCCCO2,-32.2
6,N[C@H]1CN(CCOc2ccc(F)cc2)C[C@@H]1C1CC1,55.85
7,CCC(CC)c1cc(CNC(=O)N2CCCC(C(=O)NC)C2)on1 (stereo not given),59.8
8,O=C(CC1COCCN1)N1CCC(N2CCc3ccccc3C2)CC1 (stereo not given),-3.38
9,c1cnc(N2CC[C@@H](OCC3CC3)[C@@H]2Cc2cccnc2)nc1,23.21
10,CCn1ncc(C(=O)NCCc2nc(-c3ccncc3)n[nH]2)c1C,9.61
11,CNC(=O)[C@@]12CCO[C@@H]1CCN(Cc1ccc3c(c1)OCO3)C2,39.02
12,c1ccc(O[C@H]2CO[C@@]3(CCN(Cc4ccc5c(c4)OCO5)C3)C2)nc1,40.83
13,Cn1ccc(C(=O)N2C[C@@H]3CN(CC4CC4)CCO[C@@H]3C2)n1,42.79
14,CC(=O)N1CCN(Cc2ccc(F)cc2)CC2(CC(=O)N(C)C2)C1 (stereo not given),44.68
15,O=C(CN1CCOCC1)N1CCC(c2cc(N3CCCC3)ncn2)CC1,70.81
16,O=C(Nc1cccnc1)C1CCN(c2cc(-n3ccnc3)ncn2)CC1,3.38
17,CCc1nc(CC(=O)N2CCC(C(=O)N3CCCC3)CC2)cs1,-30.23
18,Cc1cnn(CCNCc2nc(CNC(=O)c3ccccc3)no2)c1,47.23
19,Cc1cccnc1CC(C)Nc1nc(N)nc2c1CCNC2 (stereo not given),22.63
20,CC1(C(=O)NCc2cccnc2Oc2ccc(F)cc2F)CCCNC1 (stereo not given),-20.29
21,CC(C)c1nnc2n1CCN(CC(=O)N1CCc3sccc3C1)C2,-38.92
22,CSc1ccc(NCC(=O)NC(=O)NCC(F)(F)F)cc1F,18.63
23,CC(NC(=O)Cn1cc(-c2ccccc2)cn1)C1CC1 (stereo not given),35.65
24,O=C(Nc1cc(F)ccc1OCC1CCCO1)NC1CC1 (stereo not given),56.62

row,Compound,INHIBITION [%]
1,O=c1[nH]nc(C2CC2)n1-c1cccc(Cl)c1,-21.72
2,CC(C)(C)CC(=O)N1CC[C@H]2CC(=O)N(CCc3c[nH]cn3)CC[C@H]2C1,17.31
3,O=C(NC1CC1)[C@@H]1CCO[C@@H]2CCN(CC3CCC3)C[C@H]21,9.98
4,Cc1cc(C(=O)NCc2cccnc2OC(C)C)no1,51.19
5,Cc1csc(CN2CCC(C(=O)O)(n3ccc(-c4ccco4)n3)CC2)n1,-8.84
6,O=C(Nc1ccc(Cl)cc1C(=O)NCCN1CCOCC1)c1ccco1,60.47
7,CN(C)CC(=O)N1CCN(c2cc(N3CCCC3CO)ncn2)CC1 (stereo not given),-23.06
8,NCc1ccc(Oc2ccc(F)c(F)c2)cc1C(F)(F)F,30.1
9,CCN1CCO[C@]2(CCC[C@H]2COCc2csc(C)n2)C1,32.95
10,CN(C[C@H]1CN2CC[C@H]1C[C@@H]2CNC(=O)c1ccco1)c1ccccc1,65.7
11,O=C(O)c1ccccc1-n1cnc(CN2CCCCCC2)c1,25.41
12,Cc1nnc(C(C)NCC2(c3ccc(F)cc3)CCCCC2)o1 (stereo not given),-55.34
13,Cc1nc(C(=O)N[C@H]2COC[C@@H]2N2CCCCC2)cs1,11.19
14,O=S(=O)(NCC1(O)CCCC1)c1ccccc1Br,32.07
15,Cc1c(C(C)NC2CCN(C(C)C)CC2)cnn1-c1ccc(F)cc1F (stereo not given),14.82
16,Cc1cc(CN2CCC(CNC(=O)c3ccc4[nH]cnc4c3)C2)[nH]n1 (stereo not given),-48.91
17,COc1c(CNC2CCCc3ccccc32)c(C(C)C)nn1C (stereo not given),69.22
18,CC(=O)NC(Cc1c[nH]c2cc(F)ccc12)C(=O)Nc1nncs1 (stereo not given),59.94
19,CC1CCN(C(=O)CN2CCC(c3n[nH]c(C4CC4)n3)CC2)CC1,-35.26
20,Cc1cc(C(=O)N2CCN(C(=O)CC(C)C)[C@@H]3CS(=O)(=O)C[C@@H]32)no1,-57.02
21,CC(O)c1cnn(-c2ccccc2)c1 (stereo not given),23.06
22,Cc1ccc(CN2CCc3onc(C(=O)Nc4cccnc4)c3C2)o1,34.37
